Rows were chosen to be rich in hits. Some 15% of all compounds tested hit in one or more screens of this group.
SARS PLP yeast: qHTS of Yeast-based Assay for SARS-CoV PLP; S. cerevisiae expressing SARS-CoV PLpro, growth rescue; Potency, µM (highest dose often 32.9 µM), hits mostly activators; 0.19% of 330,000 active; AID 485353, 2010; calls by dose curve; note: nearly all actives have a fitted effect of over 55% in size
Pf growth 48h: Primary qHTS for delayed death inhibitors of the malarial parasite plastid, 48 hour incubation. P. falciparum luciferase growth in erythrocytes, 48 h. Potency, µM (doses to about 28.7 µM), hits mostly inhibitors. 5.9% of 310,000 active. AID 504832, 2011
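First compound was added to culture medium, then infected red cells at 0.1% parasitemia and 2% hematocrit (final). After incubation at 37 C under 5% CO2, luciferase detection reagent was dispensed and light output recorded.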
HCMV inh: qHTS Assay for inhibitors of the human cytomegalovirus (HCMV) | 4.5% of 410,000 active | HFF cells, HCMV-luciferase reporter, 72 h; active compounds read low | activity change, negative = inhibition, % at 57.5 µM; in the data active = activity change below about -60%; inconclusive = no clear call, values can overlap the other calls; inactive = above about -39%
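After 16 h attachment at 37C, HFF cells received test compound and HCMV-luciferase (1 PFU/cell); reporter luminescence read 72 h later, data normalized against buffer-only and known inhibitor Salinomycin.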
Pf growth 96h: Primary qHTS for delayed death inhibitors of the malarial parasite plastid, 96 hour incubation | P. falciparum luciferase reporter growth, 96 h | Potency, µM (titrated, usually from 28.7 µM), actives largely listed as inhibitors | 6.9% of 320,000 active | AID 504834, 2011
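Erythrocytes infected with luciferase-expressing P. falciparum were dispensed at 2% hematocrit and 0.05% parasitemia (final), then incubated with compounds 96 hours at 37 C in 5% CO2. Luminescence after detection reagent addition reported growth.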
Sm TGR inh: qHTS Assay for the Inhibitors of Schistosoma Mansoni Peroxiredoxins. Schistosoma mansoni thioredoxin glutathione reductase (TGR), Q962Y6. purified TGR, DTNB reduction, TNB absorbance 405 nm. Potency, µM (top dose mostly 114 µM), hits mostly inhibitors. 3% of 360,000 active. AID 485364, 2010; note: nearly all actives have a fitted effect of over 60% in size
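First, TGR (20 nM dispensed) and NADPH were mixed with compound. Second, a 15 min room-temperature incubation followed. Third, further NADPH and then DTNB were added to start the reaction. Finally, TNB absorbance was monitored kinetically.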
HCV inh: qHTS Assay for Inhibitors of Hepatitis C Virus (HCV); 3.4% of 340,000 active; Huh7.5.1 HCVcc-Cre infection, luciferase reporter, 44 h; Potency, µM (series often up to 41.8 µM), hits mostly inhibitors
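Compounds are dispensed onto cells plated 4 h earlier at 1,000 per well, with HCVcc-Cre virus (about 0.5 moi) added next. Following 44 h of culture, luminescent signal is measured for 15 sec after 15 min with substrate at room temperature.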
Large screens that a line does not name were inactive. Unless noted, calls come from the whole dose curve; as a rule, active = well fitted curve in the direction sought with a large enough effect; inconclusive = small, poorly fitted or top-dose-only effect, or another doubt; inactive = no such curve, though single readings can be large; an effect the other way counts as inactive or inconclusive.

Cn1nccc1C(=O)N1CCOCC1	none
O=C(CSc1nccn1Cc1ccc(Cl)cc1)NC1CCCC1	HCMV inh -62.6 (no result: SARS PLP yeast, Pf growth 48h, Pf growth 96h, HCV inh)
COc1ccc(C(=O)C2CCCN(C(=O)c3cc(C4CC4)[nH]n3)C2)c(C)c1 (configuration not stated)	Pf growth 96h 15µM
O=[N+]([O-])c1ccc(/C=N/NS(=O)(=O)c2ccc(Cl)cc2)o1	Sm TGR inh 12.6µM
COc1ccc(S(=O)(=O)N2CCC(C(=O)NCC(=O)Nc3c(C)cccc3C)CC2)cc1OC	HCV inh inconclusive (no result: SARS PLP yeast, Pf growth 48h, Pf growth 96h, Sm TGR inh)
COc1ccc(NC(=O)CN(C)C(=O)CNC(=O)c2ccc3c(c2)OCO3)cc1	none
CCn1c(SCC(=O)NNC(=O)c2ccc(OC)cc2)nnc1-c1cccnc1	none (no result: Sm TGR inh)
COc1cc(C2C(C#N)=C(N)Oc3cc(N)ccc32)cc(OC)c1OC (configuration not stated)	Pf growth 96h inconclusive
COc1ccc(C(=O)Nc2ccccc2C(=O)N2CCCCC2C)cc1 (configuration not stated)	HCMV inh inconclusive
CCOc1ccc(NC(=O)c2cc3ccccc3cc2OC)cc1	HCV inh 10µM
CCOC(=O)C1CCN(Cc2c(O)c3ccccc3oc2=O)CC1	none
Cn1nnc(NC(=S)NC(=O)Cc2ccccc2)n1	Pf growth 96h 2.08µM (no result: Sm TGR inh)
COc1ccccc1-c1cc(C(F)(F)F)nc(S(=O)(=O)CCCC(=O)Nc2ccccc2F)n1	HCMV inh -102.5 (no result: SARS PLP yeast, Pf growth 48h, Pf growth 96h, HCV inh)
O=C(CN1C(=O)CSc2ccc(S(=O)(=O)N3CCOCC3)cc21)NCCCN1CCc2ccccc2C1	none
CC(=O)Nc1ccc(S(=O)(=O)Nc2nccc(/C=C/c3ccc(Cl)cc3)n2)cc1	HCMV inh -73.1, Pf growth 96h inconclusive
CCN(C(=O)COC(=O)/C(C#N)=C/c1ccc(OC)cc1)C1CCS(=O)(=O)C1 (configuration not stated)	none
COc1ccc(Cn2c(N)c(C#N)c3nc4ccccc4nc32)cc1	Pf growth 48h 4.65µM, Pf growth 96h inconclusive
COc1cccc(OC)c1C(=O)Nc1cc(C)nn1-c1nc2ccccc2[nH]1	Pf growth 48h 9.3µM, Pf growth 96h 7.4µM, HCV inh 11µM
COc1ccc(C(CNC(=O)COc2cccc(C)c2)N2CCCC2)cc1 (configuration not stated)	Pf growth 48h inconclusive, Pf growth 96h 13.1µM
COc1ccc(CNC(=O)C(=O)NCC(c2cccnc2)N2CCN(c3ccccc3F)CC2)cc1 (configuration not stated)	HCMV inh -70 (no result: SARS PLP yeast, Pf growth 48h, Pf growth 96h, HCV inh)
Nc1ccccc1SC1CC(=O)N(c2ccccc2Cl)C1=O (configuration not stated)	none
CC1CCN(C2CC(=O)N(c3ccc(Br)cc3Br)C2=O)CC1 (configuration not stated)	Sm TGR inh 20µM
CCOC(=O)N1CCN(S(=O)(=O)c2ccc3c(c2)oc(=O)n3C)CC1	none
CNC(=O)Oc1ccc2c(c1)[C@]1(C)CCN(C)C1N2C (some centres not stated)	Pf growth 48h 13µM, Pf growth 96h 15µM (no result: SARS PLP yeast)
CC1OC(O[C@H]2C[C@@H](O)[C@]3(CO)[C@@H]4C(CC[C@]3(O)C2)[C@@]2(O)CC[C@H](C3=CC(=O)OC3)[C@@]2(C)C[C@H]4O)C(O)C(O)C1O (some centres not stated)	Pf growth 96h 1.35µM (no result: SARS PLP yeast, HCMV inh, Sm TGR inh, HCV inh)
Cc1noc2ncnc(Oc3cc(Cl)ccc3Cl)c12	Pf growth 48h inconclusive, Pf growth 96h 13µM, HCV inh 13µM
O=C1CC(N2CCN(c3ccccc3)CC2)C(=O)N1c1ccc(Cl)cc1 (configuration not stated)	Pf growth 96h inconclusive, Sm TGR inh inconclusive
CCC(=O)Nc1nn(C)c2nc3c(C)cccc3cc12	Pf growth 48h inconclusive, HCV inh 10µM
O=C(CN1CCC(n2nnc3cc(C(F)(F)F)ccc32)CC1)Nc1ccc2c(c1)CCC2	Pf growth 96h inconclusive (no result: Pf growth 48h)
O=C(Nc1cccc(F)c1)C1CCN(c2nc3ccccc3[nH]2)CC1	HCMV inh active (no result: SARS PLP yeast, Pf growth 48h, Pf growth 96h, HCV inh)
O=C1C(Nc2cccc(O)c2)=C(N2CCCCC2)C(=O)c2ccccc21	Pf growth 48h inconclusive, Pf growth 96h 0.41µM, Sm TGR inh 10µM
COc1ccc(C(=O)Nc2cc(C)nn2-c2nc3ccccc3[nH]2)c(OC)c1	Pf growth 48h inconclusive, HCMV inh -64, HCV inh inconclusive
Cc1ccc(-c2cc(-c3ccccc3)c(C#N)c(N)n2)o1	Pf growth 48h inconclusive, HCMV inh inconclusive, Sm TGR inh 3.55µM, HCV inh inconclusive
COc1ccc(-c2c(-c3ccccc3OC)oc3ccccc23)cn1	Pf growth 48h inconclusive, Pf growth 96h inconclusive, HCV inh inconclusive
CSc1oc(-c2ccc(F)cc2)nc1S(=O)(=O)c1ccccc1	Pf growth 96h inconclusive
CCCc1cc(=O)oc2cc(C)cc(OCC(=O)NCc3ccccn3)c12	Pf growth 48h inconclusive, Pf growth 96h 2.62µM
Cc1cccc(C)c1NC(=O)CN(C)C(=O)C1CC(=O)N(c2cccc3ccccc23)C1 (configuration not stated)	Pf growth 48h inconclusive, Pf growth 96h inconclusive
COCC(C)n1c(C)cc(C(=O)COC(=O)c2ccc3c(c2)NC(=O)CS3)c1C (configuration not stated)	Pf growth 48h 10µM, HCMV inh inconclusive, Pf growth 96h 7.4µM, HCV inh inconclusive
CC(Cl)C(=O)c1c[nH]c2ccccc12 (configuration not stated)	Pf growth 48h inconclusive, HCMV inh -66.7
Oc1ccc(/C=N/Nc2cc(N3CCOCC3)nc(N3CCOCC3)n2)cc1O	Pf growth 48h inconclusive, Sm TGR inh 50.1µM, HCV inh inconclusive
Cn1cccc1C(NC(=O)c1ccccc1)C(Cl)(Cl)Cl (configuration not stated)	none
CCCCCCn1cnc2c(c1=O)c1nc3ccccc3nc1n2Cc1cccs1	none
Cc1ncoc1C(=O)Nc1ccc(Oc2ccccc2)cc1	HCV inh inconclusive
CCOC(=O)C1CCN(Cc2cc(C(C)C)c(O)c(C(C)C)c2)CC1	Pf growth 48h inconclusive, Pf growth 96h 0.41µM
O=C(Nc1ccc(NC(=O)c2ccco2)cc1)c1ccco1	Pf growth 96h inconclusive
CC1CCN(c2nn3c(=O)c(C(=O)NC(C)C)cnc3s2)CC1	none (no result: SARS PLP yeast, Pf growth 48h, Pf growth 96h, HCV inh)
COc1cc(Cn2c(N)c(C#N)c3nc4ccccc4nc32)cc(OC)c1	Pf growth 48h inconclusive, Pf growth 96h 2.33µM, HCV inh inconclusive
CCCOC(=O)c1c(C)oc2c1cc(NS(=O)(=O)c1ccc(OCC)cc1)c1ccccc12	HCMV inh -96.1 (no result: SARS PLP yeast, Pf growth 48h, Pf growth 96h, HCV inh)
O=C(NCC(c1ccco1)N1CCc2ccccc2C1)C(=O)Nc1ccc(F)cc1F (configuration not stated)	Pf growth 48h inconclusive, Pf growth 96h inconclusive
CCOC(=O)N1CCC(Nc2ncnc3c2cnn3-c2ccc(C)cc2C)CC1	HCMV inh -93, HCV inh 7.1µM
Cc1cc(C)n(-c2ccc(C(=O)Nc3ccc(C)c(S(=O)(=O)N(C)C)c3)cc2)n1	Pf growth 48h inconclusive, HCMV inh -81, Pf growth 96h 12µM, HCV inh 10µM
